Results from PubChem BioAssay (Tox21).
Records with an inconclusive call do not appear. Activity calls are given as the source filed them. Unless noted, calls come from the whole dose curve; as a rule, active = well fitted curve in the direction sought with a large enough effect in the repeat runs; inconclusive = weak or mixed curves; inactive = no such curve, though single readings can be large; an effect the other way counts as inactive or inconclusive.

Experiments:
[1] = molecular target: Thyrotropin-releasing hormone receptor (Homo sapiens) (UniProt P34981); assay: qHTS assay to identify small molecule agonists of the thyrotropin-releasing hormone receptor (TRHR) signaling pathway (AID 1346891; calls by dose curve; note: series mostly up to about 58 µM)
Sequence of Thyrotropin-releasing hormone receptor (Homo sapiens) (P34981 whole entry, looked up): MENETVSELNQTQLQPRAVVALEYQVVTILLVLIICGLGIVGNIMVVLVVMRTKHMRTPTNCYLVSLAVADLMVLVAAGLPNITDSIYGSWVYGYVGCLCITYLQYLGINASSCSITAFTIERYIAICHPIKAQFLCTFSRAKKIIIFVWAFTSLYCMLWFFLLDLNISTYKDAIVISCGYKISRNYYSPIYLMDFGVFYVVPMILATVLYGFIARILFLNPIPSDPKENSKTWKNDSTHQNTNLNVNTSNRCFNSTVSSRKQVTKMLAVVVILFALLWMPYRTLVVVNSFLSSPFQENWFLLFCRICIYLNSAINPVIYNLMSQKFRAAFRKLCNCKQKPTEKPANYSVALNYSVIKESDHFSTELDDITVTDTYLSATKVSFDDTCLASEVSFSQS
Summary of the method: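 Intracellular calcium rise, read as fluorescence every second for 3 min, served as the agonist signal in dye-loaded HEK293 cells expressing TRHR; each compound ran at 15 concentrations in triplicate.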

[2] = Human pregnane X receptor (PXR) small molecule agonists, qHTS cell viability counter screen (AID 1346977); note: nearly all actives have a fitted effect of over 50% in size; note: potency is the fitted concentration of half-maximal effect
Summary of the method: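 PXR-Luc HepG2, 2,000 cells/well, 5% charcoal-stripped FBS; 5hr settle; cpd 24hr, 37C/5% CO2; CellTiter-Fluor at 23hr, read 1hr later (fluorescence).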

[3] = Caspase-3/7 induction in HepG2 cells by small molecules, qHTS assay (AID 1346978); note: nearly all actives have a fitted effect of over 15% in size
Summary of the method: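 Caspase-3/7 induction was measured by Caspase-Glo 3/7 luminescence (30 min, room temperature) after a 17 hr compound exposure of wild-type HepG2 cells seeded at 2,000 per well and pre-incubated 5 hr.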

[4] = Caspase-3/7 induction in CHO-K1 cells by small molecules, qHTS cell viability counter screen (AID 1346979); note: nearly all actives have a fitted effect of over 35% in size; note: potency is the fitted concentration of half-maximal effect
Summary of the method: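 Cells (CHO-K1, wild type) are plated at 1,500 per well and incubated 5hr. Test compounds in DMSO are then pinned in, followed by 16hr at 37C and 5% CO2. Viability is read by CellTiter-Fluor fluorescence after 1hr.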

[5] = Caspase-3/7 induction in HepG2 cells by small molecules, qHTS cell viability counter screen (AID 1346981); note: series mostly up to about 92 µM; nearly all actives have a fitted effect of over 30% in size
Summary of the method: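 Steps: seed 2,000 HepG2 cells per well; incubate 5 hr at 37 C; pin-add compounds in DMSO; incubate 16 hr; add CellTiter-Fluor; after 1 hr at 37 C and 5% CO2, read fluorescence.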

[6] = molecular target: Nuclear receptor subfamily 1 group I member 2 (Homo sapiens) (UniProt O75469); assay: Human pregnane X receptor (PXR) small molecule agonists, qHTS assay (AID 1346982); note: nearly all actives have a fitted effect of over 35% in size; note: potency is the fitted concentration of half-maximal effect
Sequence of Nuclear receptor subfamily 1 group I member 2 (Homo sapiens) (O75469 whole entry, looked up): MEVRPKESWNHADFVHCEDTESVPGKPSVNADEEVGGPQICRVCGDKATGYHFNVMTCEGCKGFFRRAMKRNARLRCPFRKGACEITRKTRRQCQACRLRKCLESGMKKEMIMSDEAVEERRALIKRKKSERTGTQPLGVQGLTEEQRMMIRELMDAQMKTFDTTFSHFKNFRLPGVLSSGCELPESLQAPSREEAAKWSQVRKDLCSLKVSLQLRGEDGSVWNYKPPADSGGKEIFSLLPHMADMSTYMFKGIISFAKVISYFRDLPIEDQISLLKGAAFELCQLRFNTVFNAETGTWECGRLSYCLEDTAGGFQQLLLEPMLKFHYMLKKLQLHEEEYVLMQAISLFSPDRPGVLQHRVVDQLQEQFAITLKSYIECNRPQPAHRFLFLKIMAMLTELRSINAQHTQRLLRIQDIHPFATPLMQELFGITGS
Summary of the method: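 Agonist mode qHTS: PXR-Luc HepG2 cells plated 5 hr before DMSO-dissolved compounds were pinned in, cultured 24 hr at 37 C, 5% CO2; ONE-Glo luminescence readout.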

[7] = molecular target: Nuclear receptor subfamily 1 group I member 2 (Rattus norvegicus) (UniProt Q9R1A7); assay: Rat pregnane X receptor (rPXR) activation by small molecules, qHTS assay (AID 1346983); settings: rPXR luciferase reporter cells, One-Glo luminescence, 24 h; max activation: hits give high values; note: nearly all actives have a fitted effect of over 20% in size
Sequence of Nuclear receptor subfamily 1 group I member 2 (Rattus norvegicus) (Q9R1A7 whole entry, looked up): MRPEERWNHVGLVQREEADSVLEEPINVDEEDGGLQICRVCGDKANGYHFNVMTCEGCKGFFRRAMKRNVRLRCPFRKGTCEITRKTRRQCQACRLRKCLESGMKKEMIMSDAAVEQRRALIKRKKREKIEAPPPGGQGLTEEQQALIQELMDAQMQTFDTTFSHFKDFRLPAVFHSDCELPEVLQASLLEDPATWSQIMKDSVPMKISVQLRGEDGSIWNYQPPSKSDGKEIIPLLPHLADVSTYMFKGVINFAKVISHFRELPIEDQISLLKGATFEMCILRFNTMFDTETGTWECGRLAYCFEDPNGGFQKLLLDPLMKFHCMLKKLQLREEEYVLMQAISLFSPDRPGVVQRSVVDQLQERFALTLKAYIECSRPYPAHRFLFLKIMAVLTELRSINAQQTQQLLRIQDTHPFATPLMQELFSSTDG
Summary of the method: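 Luminescent readout (One-Glo luciferase, 30 min room temperature) followed 24 hr compound treatment at 37 C of rPXR cells plated 2,000 per well and preincubated 5hr; qHTS format with compounds delivered in DMSO.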

[8] = molecular target: Nuclear receptor subfamily 1 group I member 2 (Homo sapiens) (UniProt O75469); assay: CYP3A4 induction through human pregnane X receptor (PXR) by small molecules, qHTS assay (AID 1346984); note: nearly all actives have a fitted effect of over 40% in size
Summary of the method: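 Steps: seed DPX-2 cells, 5 hr at 37C; pin-transfer compounds; 24 hr at 37C; add Luciferin-IPA (3uM final), 3 hr at 37C; add One-Glo, 30 min RT; read luminescence.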

[9] = molecular target: Nuclear receptor subfamily 1 group I member 2 (Homo sapiens) (UniProt O75469); assay: Human pregnane X receptor (PXR) activation by small molecules, qHTS assay (AID 1346985); note: nearly all actives have a fitted effect of over 40% in size
Summary of the method: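 DPX-2 cells (HepG2 co-transfected with a PXR response element and a CYP3A4-promoter luciferase construct) were seeded at 2,000 per well, rested 5 hr at 37C, then exposed to DMSO-dissolved compounds for 24 hr. Activation was read as luciferase luminescence.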

[10] = molecular target: Cytochrome P450 2D6 (Homo sapiens) (UniProt P10635); assay: Cytochrome P450 Family 2 Subfamily D Member 6 (CYP2D6) small molecule antagonists: luciferase reporter qHTS assay (AID 1671196); note: nearly all actives have a fitted effect of over 50% in size; note: potency is the fitted concentration of half-maximal effect; for activity change, negative = inhibition: series mostly up to about 120 µM
Sequence of Cytochrome P450 2D6 (Homo sapiens) (P10635 whole entry, looked up): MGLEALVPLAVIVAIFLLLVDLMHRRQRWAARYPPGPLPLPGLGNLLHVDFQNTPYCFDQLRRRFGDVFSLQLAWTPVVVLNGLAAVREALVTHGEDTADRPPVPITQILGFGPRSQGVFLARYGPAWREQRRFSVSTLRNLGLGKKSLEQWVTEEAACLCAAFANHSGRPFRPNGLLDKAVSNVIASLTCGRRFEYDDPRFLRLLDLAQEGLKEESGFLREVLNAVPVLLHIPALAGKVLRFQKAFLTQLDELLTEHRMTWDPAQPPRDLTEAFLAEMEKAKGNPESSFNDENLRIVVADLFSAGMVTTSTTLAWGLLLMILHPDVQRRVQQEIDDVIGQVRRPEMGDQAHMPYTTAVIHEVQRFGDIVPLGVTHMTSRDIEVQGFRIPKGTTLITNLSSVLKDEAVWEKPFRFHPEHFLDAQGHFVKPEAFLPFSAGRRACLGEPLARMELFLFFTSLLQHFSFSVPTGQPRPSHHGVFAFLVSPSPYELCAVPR
Summary of the method: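 P450-Glo format: CYP2D6 converts a proluciferin substrate to luciferin in an NADPH-driven reaction lasting 1 h at room temperature. Light output, proportional to CYP2D6 activity, reflects interference by test chemicals.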

[11] = molecular target: Cytochrome P450 2C19 (Homo sapiens) (UniProt P33261); assay: Cytochrome P450 Family 2 Subfamily C Member 19 (CYP2C19) small molecule antagonists: luciferase reporter qHTS assay (AID 1671197); note: nearly all actives have a fitted effect of over 65% in size; note: potency is the fitted concentration of half-maximal effect; for activity change, negative = inhibition: series mostly up to about 120 µM
Sequence of Cytochrome P450 2C19 (Homo sapiens) (P33261 whole entry, looked up): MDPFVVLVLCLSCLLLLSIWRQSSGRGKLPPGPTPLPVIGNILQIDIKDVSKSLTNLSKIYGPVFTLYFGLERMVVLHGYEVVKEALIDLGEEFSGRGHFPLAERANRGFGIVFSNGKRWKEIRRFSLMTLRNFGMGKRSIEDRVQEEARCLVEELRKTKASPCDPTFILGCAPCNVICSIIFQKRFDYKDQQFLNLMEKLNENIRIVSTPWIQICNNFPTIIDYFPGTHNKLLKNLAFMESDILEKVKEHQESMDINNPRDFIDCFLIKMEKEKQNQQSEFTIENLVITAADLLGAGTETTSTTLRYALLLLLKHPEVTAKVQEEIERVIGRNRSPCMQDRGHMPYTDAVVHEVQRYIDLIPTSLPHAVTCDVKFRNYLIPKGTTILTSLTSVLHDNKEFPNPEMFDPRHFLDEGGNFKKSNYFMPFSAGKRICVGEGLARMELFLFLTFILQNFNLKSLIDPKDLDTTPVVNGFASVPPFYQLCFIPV
Summary of the method: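 Compounds were tested on CYP2C19 activity via proluciferin conversion to luciferin. The 37C, 1 h reaction followed NADPH addition; detection reagent stopped it.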

[12] = Caspase-3/7 induction in CHO-K1 cells by small molecules, qHTS assay (AID 1346980); note: nearly all actives have a fitted effect of over 15% in size
Summary of the method: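 Luminescent Caspase-Glo 3/7 read (30min, room temperature) quantified apoptosis induction. Cells were wild-type CHO-K1, treated with compound for 17hr at 37 C and 5% CO2.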

[13] = molecular target: Cytochrome P450 2C9 (Homo sapiens) (UniProt P11712); assay: Cytochrome P450 Family 2 Subfamily C Member 9 (CYP2C9) small molecule antagonists: luciferase reporter qHTS assay (AID 1671198); note: nearly all actives have a fitted effect of over 50% in size; note: potency is the fitted concentration of half-maximal effect; for activity change, negative = inhibition: series mostly up to about 120 µM
Sequence of Cytochrome P450 2C9 (Homo sapiens) (P11712 whole entry, looked up): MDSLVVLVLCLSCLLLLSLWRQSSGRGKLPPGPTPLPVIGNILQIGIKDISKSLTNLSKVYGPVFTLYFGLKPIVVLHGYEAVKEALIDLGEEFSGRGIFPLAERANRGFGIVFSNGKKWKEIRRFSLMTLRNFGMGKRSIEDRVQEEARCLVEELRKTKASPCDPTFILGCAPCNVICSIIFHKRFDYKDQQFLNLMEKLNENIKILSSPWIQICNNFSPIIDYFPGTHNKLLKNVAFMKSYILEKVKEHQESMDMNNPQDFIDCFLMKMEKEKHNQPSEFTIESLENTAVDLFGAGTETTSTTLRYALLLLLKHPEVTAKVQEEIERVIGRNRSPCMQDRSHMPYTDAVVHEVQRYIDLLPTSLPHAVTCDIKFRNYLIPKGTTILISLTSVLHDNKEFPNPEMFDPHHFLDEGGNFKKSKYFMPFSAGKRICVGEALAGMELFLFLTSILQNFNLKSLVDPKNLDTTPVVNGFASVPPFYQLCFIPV
Summary of the method: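 Enzyme-substrate mix preincubated with compound 10 min at room temperature; reaction started with NADPH regeneration solution, 1 h 37C. Luminescent luciferin product read after 20 min detection reagent.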

[14] = molecular target: Cytochrome P450 1A2 (Homo sapiens) (UniProt P05177); assay: Cytochrome P450 Family 1 Subfamily A Member 2 (CYP1A2) small molecule antagonists: luciferase reporter qHTS assay (AID 1671199); note: nearly all actives have a fitted effect of over 50% in size; note: potency is the fitted concentration of half-maximal effect; for activity change, negative = inhibition: series mostly up to about 120 µM
Sequence of Cytochrome P450 1A2 (Homo sapiens) (P05177 whole entry, looked up): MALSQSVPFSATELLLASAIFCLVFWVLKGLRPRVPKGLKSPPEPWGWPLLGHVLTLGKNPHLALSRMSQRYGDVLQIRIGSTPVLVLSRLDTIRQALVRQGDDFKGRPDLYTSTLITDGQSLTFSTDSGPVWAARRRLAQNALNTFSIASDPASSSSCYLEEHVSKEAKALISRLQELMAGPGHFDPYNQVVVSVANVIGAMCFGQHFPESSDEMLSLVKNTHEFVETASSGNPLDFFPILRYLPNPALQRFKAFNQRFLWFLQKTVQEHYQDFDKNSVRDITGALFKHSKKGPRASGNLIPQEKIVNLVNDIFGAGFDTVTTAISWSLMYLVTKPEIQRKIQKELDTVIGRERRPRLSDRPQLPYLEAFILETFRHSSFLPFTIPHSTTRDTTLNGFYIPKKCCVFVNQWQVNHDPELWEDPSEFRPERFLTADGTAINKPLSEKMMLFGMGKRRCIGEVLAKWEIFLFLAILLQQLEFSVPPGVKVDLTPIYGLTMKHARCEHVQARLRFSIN
Summary of the method: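 Inhibition of CYP1A2 conversion of proluciferin to luciferin, detected by luminescence. Reaction run 1 h at room temperature with NADPH regeneration after brief compound preincubation.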

[15] = molecular target: Voltage-gated inwardly rectifying potassium channel KCNH2 (Homo sapiens) (UniProt Q12809); assay: Human Ether-a-go-go-Related Gene (hERG) channel small molecule antagonists: fluorescence cell-based qHTS assay (AID 1671200)
Sequence of Voltage-gated inwardly rectifying potassium channel KCNH2 (Homo sapiens) (Q12809 whole entry, looked up): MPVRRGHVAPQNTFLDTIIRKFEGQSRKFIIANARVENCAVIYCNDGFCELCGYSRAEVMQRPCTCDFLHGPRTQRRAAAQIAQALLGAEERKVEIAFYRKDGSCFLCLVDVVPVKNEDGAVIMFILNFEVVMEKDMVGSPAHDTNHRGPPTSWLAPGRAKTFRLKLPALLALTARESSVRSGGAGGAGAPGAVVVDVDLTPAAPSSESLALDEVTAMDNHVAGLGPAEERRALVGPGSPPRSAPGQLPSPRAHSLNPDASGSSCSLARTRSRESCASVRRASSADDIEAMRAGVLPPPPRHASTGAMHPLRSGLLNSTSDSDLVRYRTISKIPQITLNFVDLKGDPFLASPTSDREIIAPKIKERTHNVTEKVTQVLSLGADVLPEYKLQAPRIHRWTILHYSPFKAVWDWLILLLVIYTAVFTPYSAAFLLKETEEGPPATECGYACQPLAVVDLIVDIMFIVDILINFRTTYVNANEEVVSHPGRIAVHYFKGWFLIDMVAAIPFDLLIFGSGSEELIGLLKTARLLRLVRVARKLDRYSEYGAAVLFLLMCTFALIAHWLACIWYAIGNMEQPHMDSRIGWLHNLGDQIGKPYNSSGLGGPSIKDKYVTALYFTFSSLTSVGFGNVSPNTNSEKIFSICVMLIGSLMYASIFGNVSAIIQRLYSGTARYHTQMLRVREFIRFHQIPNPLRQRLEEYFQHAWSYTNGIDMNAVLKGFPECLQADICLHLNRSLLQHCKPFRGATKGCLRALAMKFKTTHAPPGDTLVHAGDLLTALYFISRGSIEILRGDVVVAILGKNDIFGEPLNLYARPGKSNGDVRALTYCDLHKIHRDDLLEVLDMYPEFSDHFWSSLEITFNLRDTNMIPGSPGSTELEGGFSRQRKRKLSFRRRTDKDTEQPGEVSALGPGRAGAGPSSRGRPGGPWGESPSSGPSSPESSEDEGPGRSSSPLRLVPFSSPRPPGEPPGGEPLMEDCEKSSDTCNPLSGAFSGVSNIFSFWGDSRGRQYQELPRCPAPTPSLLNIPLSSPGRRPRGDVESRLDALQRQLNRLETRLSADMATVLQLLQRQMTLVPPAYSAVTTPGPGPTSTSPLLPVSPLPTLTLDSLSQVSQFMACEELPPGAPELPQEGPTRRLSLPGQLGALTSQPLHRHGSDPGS
Summary of the method: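 Channel function was assessed by thallium flux. Cells seeded the previous day and kept at 37 C took up FluxOR II dye over 1 h in the dark at room temperature, then sat another 10 min before stimulation.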

[16] = molecular target: Cytochrome P450 3A4 (Homo sapiens) (UniProt P08684); assay: Cytochrome P450 Family 3 Subfamily A Member 4 (CYP3A4) small molecule antagonists: luciferase reporter qHTS assay (AID 1671201); note: nearly all actives have a fitted effect of over 50% in size; note: potency is the fitted concentration of half-maximal effect; for activity change, negative = inhibition: series mostly up to about 120 µM
Sequence of Cytochrome P450 3A4 (Homo sapiens) (P08684 whole entry, looked up): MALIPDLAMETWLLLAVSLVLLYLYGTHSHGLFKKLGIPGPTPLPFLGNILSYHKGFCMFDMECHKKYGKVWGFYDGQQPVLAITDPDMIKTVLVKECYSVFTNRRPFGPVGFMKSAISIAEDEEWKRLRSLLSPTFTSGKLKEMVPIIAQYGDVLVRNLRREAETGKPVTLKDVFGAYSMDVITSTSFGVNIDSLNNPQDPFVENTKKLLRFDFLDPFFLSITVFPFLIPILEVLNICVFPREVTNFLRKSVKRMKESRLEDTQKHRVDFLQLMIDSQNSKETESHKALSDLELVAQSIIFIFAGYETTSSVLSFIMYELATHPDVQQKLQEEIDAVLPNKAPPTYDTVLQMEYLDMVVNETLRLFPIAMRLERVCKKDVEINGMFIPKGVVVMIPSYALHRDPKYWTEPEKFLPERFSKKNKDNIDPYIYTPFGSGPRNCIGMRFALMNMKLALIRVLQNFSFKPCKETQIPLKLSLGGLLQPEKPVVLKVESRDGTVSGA
Summary of the method: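 Compounds in DMSO were pin-transferred onto CYP3A4 enzyme-substrate mix and held 10 min at room temperature. NADPH regenerating solution started the reaction for 1 h; luciferin detection reagent stopped it, and luminescence was read after 20 min.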
% is set by controls: 0 for no effect and ±100 for the full control effect.

Cc1c(-c2ccccc2)oc2c(C(=O)OCCN3CCCCC3)cccc2c1=O
inactive: Potency [1] | Potency [2] | Potency [3] | Potency [4] | Potency [5] | Potency [6] | max activation [7] -3.87% | Potency [8] | Potency [9] | Potency [11]
active: Potency [10] 5.49 µM

C=C(C)C(=O)OCCOP(=O)(O)O
inactive: Potency [1] | Potency [2] | Potency [3] | outcome [12] | Potency [5] | Potency [6] | Potency [10] | Potency [13] | Potency [14] | Potency [15] | Potency [16]

Cc1onc(-c2ccccc2)c1C(=O)Cl
inactive: Potency [1] | Potency [2] | Potency [3] | Potency [4] | Potency [5] | Potency [6] | Potency [10] | Potency [11] | Potency [13] | Potency [14] | Potency [15] | Potency [16]

Cc1ncc(CO)c(CN)c1O
inactive: Potency [1] | Potency [2] | Potency [3] | outcome [12] | Potency [5] | Potency [6] | max activation [7] -1.2% | Potency [8] | Potency [9] | Potency [10] | Potency [13] | Potency [14] | Potency [15] | Potency [16]

CCCCN1C[C@H](O)[C@@H](O)[C@H](O)[C@H]1CO
inactive: Potency [1] | Potency [2] | Potency [3] | Potency [4] | Potency [5] | Potency [6] | max activation [7] -1.78% | Potency [8] | Potency [9] | Potency [10] | Potency [13] | Potency [14] | Potency [15] | Potency [16]

OCc1ccccc1O
inactive: Potency [1] | Potency [2] | Potency [3] | Potency [4] | Potency [5] | Potency [6] | max activation [7] 11.7% | Potency [8] | Potency [9] | Potency [10] | Potency [11] | Potency [13] | Potency [14] | Potency [15] | Potency [16]

CC1=CC(=O)CC(C)(C)C1=O
active: Potency [6] 62.4 µM
inactive: Potency [1] | Potency [2] | Potency [3] | outcome [12] | Potency [5] | Potency [10] | Potency [11] | Potency [13] | Potency [14] | Potency [15] | Potency [16]

CCCC1CCC(=O)O1 (stereo not given)
inactive: Potency [1] | Potency [2] | Potency [3] | Potency [4] | Potency [5] | Potency [6] | Potency [10] | Potency [11] | Potency [13] | Potency [16]

CCCN(CCC)C(=O)C(CCC(=O)O)NC(=O)c1ccccc1 (stereo not given)
inactive: Potency [1] | Potency [2] | Potency [3] | Potency [4] | Potency [5] | Potency [6] | max activation [7] 0.444% | Potency [8] | Potency [9] | Potency [10] | Potency [11] | Potency [13] | Potency [14] | Potency [15] | Potency [16]

O=C(O)c1ccccc1Nc1cc(Cl)ccc1C(=O)O
active: Potency [10] 1.51 µM
inactive: activation [1] -0.215% [at 11.8 µM] | activity change, negative = cytotoxicity [2] 7.26% [at 19 µM] | caspase activation [3] 0.287% [at 19 µM] | activity change, negative = cytotoxicity [4] 5.08% [at 19 µM] | activity change, negative = cytotoxicity [5] 3.27% [at 19 µM] | activation [6] 5.75% [at 19 µM] | Potency [13] | Potency [14] | activity change, negative = inhibition [15] 6.42% [at 15.8 µM] | activity change, negative = inhibition [16] 34.1% [at 23.6 µM]

CC(C)C1=CC2=CC[C@@H]3[C@](C)(CCC[C@@]3(C)C(=O)O)[C@H]2CC1
inactive: Potency [1] | Potency [2] | Potency [3] | outcome [12] | Potency [5] | max activation [7] -2.9% | Potency [8] | Potency [9] | Potency [10] | Potency [15]
active: Potency [6] 27.3 µM | Potency [11] 35.6 µM | Potency [13] 28.3 µM | Potency [16] 35.6 µM

CCN1CC(CCN2CCOCC2)C(c2ccccc2)(c2ccccc2)C1=O (stereo not given)
active: Potency [10] 1.23 µM
inactive: Potency [1] | Potency [2] | Potency [3] | outcome [12] | Potency [5] | Potency [6] | max activation [7] 9.94% | Potency [8] | Potency [11] | Potency [13] | Potency [14] | Potency [15]

CC[C@H]1CC[C@H](NCc2cc3c(cc2OC)[C@H]2C[C@H]2C(=O)N3C)[C@H](c2ccccc2)N1
active: Potency [2] 30.6 µM | Potency [4] 24.3 µM | Potency [6] 17.2 µM | Potency [10] 7.1 µM
inactive: Potency [1] | Potency [3] | Potency [5] | Potency [11] | Potency [15]

C=CC(C)(O)CC/C=C(\C)CCC=C(C)C (stereo not given)
inactive: Potency [1] | Potency [2] | Potency [3] | Potency [4] | Potency [5] | Potency [6] | max activation [7] 3.74% | Potency [8] | Potency [9]
active: Potency [11] 17.8 µM | Potency [13] 31.7 µM | Potency [14] 31.7 µM

Cc1c(N)cccc1N
active: Potency [10] 72.6 µM | Potency [13] 64.7 µM | Potency [16] 6.47 µM
inactive: Potency [1] | Potency [2] | Potency [4] | outcome [12] | Potency [5] | Potency [15]

CC(C)NC[C@@H](O)COc1cccc2ccccc12
inactive: Potency [1] | Potency [3] | Potency [4] | outcome [12] | Potency [5]

COc1ccccc1OCC(O)COC(N)=O (stereo not given)
inactive: Potency [1] | Potency [3] | Potency [4] | outcome [12] | Potency [5] | Potency [6] | max activation [7] 0.101% | Potency [8] | Potency [9] | Potency [10] | Potency [13] | Potency [15] | Potency [16]

CCC(=O)Nc1ccc(O)cc1
inactive: Potency [1] | Potency [2] | Potency [4] | outcome [12] | Potency [5] | Potency [6] | max activation [7] -1.74% | Potency [8] | Potency [9] | Potency [10] | Potency [11] | Potency [13] | Potency [15] | Potency [16]

C1CCOC1
inactive: Potency [1] | Potency [3] | Potency [4] | outcome [12] | Potency [5] | Potency [15]
